Inconclusive results are not listed. Some structures have more than one record in an assay (separate samples or runs), and their calls can disagree. Active and inactive are the calls of the source. How the source made its calls: active means hit-call score of the fitted dose curve at least 0.9, where 1 is the maximum; inconclusive means response in the unintended direction; inactive means score below 0.9.
Each molecule was assayed against Cellular tumor antigen p53 (Homo sapiens) (UniProt P04637) (assay: TOX21_p53_BLA_p2_ratio: Tox21 HCT-116 p53 Agonism Beta-lactamase Assay, Ratio, Phase 2 (AID 2283592)).
Sequence of Cellular tumor antigen p53 (Homo sapiens) (P04637 whole entry, looked up, the tested form may be a part): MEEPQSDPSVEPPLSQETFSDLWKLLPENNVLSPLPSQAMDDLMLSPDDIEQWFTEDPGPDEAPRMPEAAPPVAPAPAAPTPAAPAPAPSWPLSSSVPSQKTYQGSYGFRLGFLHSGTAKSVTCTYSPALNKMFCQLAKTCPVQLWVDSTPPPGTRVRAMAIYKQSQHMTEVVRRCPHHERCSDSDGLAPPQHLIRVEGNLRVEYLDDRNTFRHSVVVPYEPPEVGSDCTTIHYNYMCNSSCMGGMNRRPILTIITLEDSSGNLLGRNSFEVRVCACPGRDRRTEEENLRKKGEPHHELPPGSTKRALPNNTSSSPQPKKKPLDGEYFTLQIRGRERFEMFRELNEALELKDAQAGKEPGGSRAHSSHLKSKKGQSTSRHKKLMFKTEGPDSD
From the text: TOX21_p53_BLA_p2 is a cell-based, single-readout assay that uses HCT116, a human intestinal cell line, […] in a 1536-well plate.TOX21_p53_BLA_p2_ratio is an assay readout measuring reporter gene via receptor activity and designed using inducible reporter (beta lactamase induction) detected with GAL4 b-lactamase reporter gene. The signal is derived from the ratio of cleaved (ch2) to uncleaved (ch1) reporter gene substrate used as the measure of target activity.Data from the assay component TOX21_p53_BLA_p2_ratio was analyzed into 1 assay endpoint. This assay endpoint, TOX21_p53_BLA_p2_ratio, was analyzed in the positive analysis fitting direction relative to DMSO as the negative control and baseline of activity. Using a type of inducible reporter, gain-of-signal activity can be used to understand changes in the reporter gene as they relate to the gene TP53. Furthermore, this assay endpoint can be referred to as a primary readout, because this assay has produced multiple assay endpoints and this ratio serves a reporter gene function to understand target activity. To generalize the intended target to other relatable targets, this assay endpoint is annotated to the DNA binding intended target family, where the subfamily is tumor suppressor.
Thawing Method: Place 14 mL of pre-warmed thaw medium into a 15 mL of conical tub. Remove the vial of cells to be thawed from liquid nitrogen and thaw rapidly by placing at 37C in a water bath with gentle agitation for 1-2 minutes. Decontaminate the vial by wiping with 70% ethanol before opening in a biological safety cabinet. Transfer the vial contents drop-wise into 14 mL of thaw medium in a sterile 15-mL conical tub. Centrifuge cells at 900 rpm for 4 minutes and resuspend in thaw medium. Transfer contents to the T75 tissue culture flask containing Thaw Medium and place flask in a humidified 37C/5% CO2 incubator. Switch to growth medium at first passage.Propagation Method: Aspirate medium, rinse once in DPBS, add 0.25% Trypsin/EDTA and swirl to coat the cell evenly. Add an equal volume of Growth Medium to inactivate Trypsin after 2-3 minutes incubation at 37C. Centrifuge cells at 900 rpm for 4 minutes and resuspend in growth medium. Cell should be passage or fed at least twice a week.Assay Protocol: Harvest cells from culture in growth medium and resuspend in assay medium. 2.2 Dispense 4000 cells/5 uL/well into 1536-well black/clear bottom plates using a Multidrop dispenser. After the cells were incubated at 37C for 5 hours, 23 nL of compounds dissolved in DMSO were transferred to the assay plate by a PinTool resulting in a 217-fold dilution. Incubate the plates for 16 hours at 37C, 5% CO2. Add 1 uL of 6X LiveBLAzer FRET B/G (CCF4-AM) Substrate Mixture to each well using a BioRAPTR dispenser and incubate the plates at room temperature for 2 hours. Measure fluorescence intensity at 460 and 530 nm emission and 405 nm excitation by an Envision detector. Data is expressed as the ratio of 460nm/530nm emissions. Add 4 uL of Cell-titer Glo to each well using BioRAPTR and incubate the plates at room temperature for 2 hours. Measure fluorescence intensity by a VewLux plate reader.

Row | Structure (SMILES) | outcome | AC50
1 | BrCCCCCCBr | inactive | 
2 | C[C@@H](Cc1ccccc1)N(C)C | inactive | 
3 | COc1cc(C[C@H](C)N)c(OC)cc1Br | inactive | 
4 | CC(Cl)C(=O)O (stereo not given) | inactive | 
5 | c1cc(OCC2CO2)ccc1Cc1ccc(OCC2CO2)cc1 (stereo not given) | inactive | 
6 | CCC1(c2ccccc2)CCC(=O)NC1=O (stereo not given) | inactive | 
7 | C=C(Cl)CSC(=S)N(CC)CC | inactive | 
8 | CC[C@H](N)c1ccccc1 | inactive | 
9 | C=CC1CC=CCC1 (stereo not given) | inactive | 
10 | O=[N+]([O-])c1cc([N+](=O)[O-])c2ccccc2c1 | inactive | 
11 | O=C(NC(=O)c1ccccc1Cl)Nc1ccc(OC(F)(F)F)cc1 | inactive | 
12 | CC(=O)C(Cl)Cl | inactive | 
13 | CCC1C(C)=NN=C(c2ccc(OC)c(OC)c2)c2cc(OC)c(OC)cc21 (stereo not given) | inactive | 
14 | CN[C@@]1(c2ccccc2Cl)CCCCC1=O | inactive | 
15 | NC(=O)CN1CC(O)CC1=O (stereo not given) | inactive | 
16 | BrCC(Br)C1CCC(Br)C(Br)C1 (stereo not given) | inactive | 
17 | CCCCCCCCCBr | inactive | 
18 | C[C@H]1[C@@H]2Cc3ccc(O)cc3[C@@]1(C)CCN2C | inactive | 
19 | CCC(=O)O[C@](Cc1ccccc1)(c1ccccc1)[C@H](C)CN(C)C | inactive | 
20 | CNCC(O)c1ccc(O)cc1 (stereo not given) | inactive | 

Row | Structure (SMILES) | outcome | AC50
21 | Oc1cc[c]([Hg][Cl])cc1 | inactive | 13.9 µM (active)
22 | COP(=S)(OC)Oc1ccc(S(N)(=O)=O)cc1 | inactive | 
23 | CC(C)NC(C)C | inactive | 
24 | C=C1C[C@@H]2[C@H](CC[C@]3(C)C(=O)CC[C@@H]23)[C@@]2(C)C=CC(=O)C=C12 | inactive | 
25 | CN(C)C(=O)C(c1ccccc1)c1ccccc1 | inactive | 
26 | CC(C)NCC(O)c1ccc(N)c(C#N)c1 (stereo not given) | inactive | 
27 | N#CCCCl | inactive | 
28 | COc1ccc2c(C(=O)c3ccc(Cl)cc3)c(C)n(CC(=O)O)c2c1 | inactive | 
29 | CNC(=O)Oc1cc(C)cc(C(C)C)c1 | inactive | 
30 | C=C(C)CCl | inactive | 
31 | CCCCCCCCCCOC(=O)c1ccccc1C(=O)OCCCCCCCCCC | inactive | 
32 | COc1ccc(C=O)cc1O | inactive | 
33 | NC1=NC(=O)N2CC12 (stereo not given) | inactive | 
34 | C[N+]1(CCF)[C@@H]2CC[C@H]1CC(OC(=O)C(O)(c1ccccc1)c1ccccc1)C2 (stereo not given in full) | inactive | 
35 | CN1CCc2cc3c(cc2C1O)OCO3 (stereo not given) |  | 46.3 µM (active)
36 | O=C(O)CBr | inactive | 
37 | CC(Cc1ccccc1)NC=O (stereo not given) | inactive | 
38 | c1ccoc1 | inactive | 
39 | COc1cc(OC)nc(Oc2cccc(Oc3nc(OC)cc(OC)n3)c2C(=O)O)n1 | inactive | 

— PubChem BioAssay (EPA / NIEHS)
